Measured values reported in PubChem BioAssay (NCATS).
Inconclusive results are not listed. Where a call stands in place of a potency, no number is given. The source made the active and inactive calls. The call rests on the fitted dose curve; in most records, active means well fitted inhibition curve with a large enough effect; inconclusive means small, poorly fitted or top-dose-only effect; inactive means flat fitted curve, though single readings scatter.

Key:
Test in all cases: qHTS profiling for inhibitors of Plasmodium falciparum proliferation (AID 504749); further: nearly all actives have a fitted effect of over 60% in size
Conditions in all cases: P. falciparum in erythrocytes, SYBR Green DNA, 72 h; series mostly up to 28.7 µM
[1] = tested on: CP192
In short: (§1)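 In a 72 h erythrocytic culture (37 C, humidified, 5% CO2) at 2.5% hematocrit and 0.3% starting parasitemia, compounds were tested; SYBR Green I in detergent lysis buffer stained parasite DNA overnight.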

[2] = tested on: CP194
In short: as §1

[3] = tested on: CP201
In short: as §1

[4] = tested on: CP211
In short: as §1

[5] = tested on: CP217
In short: as §1

[6] = tested on: CP250
In short: as §1

[7] = tested on: CP252
In short: as §1

[8] = tested on: CP256
In short: as §1

[9] = tested on: CP265
In short: as §1

[10] = tested on: CP266
In short: as §1

[11] = tested on: CP269
In short: as §1

[12] = tested on: CP203
In short: as §1

[13] = tested on: CP215
In short: as §1

[14] = tested on: CP237
In short: as §1

[15] = tested on: CP238
In short: as §1

[16] = tested on: CP247
In short: as §1

[17] = tested on: CP260
In short: as §1

[18] = tested on: CP262
In short: as §1

[19] = tested on: CP268
In short: as §1
Potency means the concentration at half of the fitted maximal effect.

| Structure (SMILES) | Potency [1] | Potency [2] | Potency [3] | Potency [4] | Potency [5] | Potency [6] | Potency [7] | Potency [8] | Potency [9] | Potency [10] | Potency [11] | Potency [12] | Potency [13] | Potency [14] | Potency [15] | Potency [16] | Potency [17] | Potency [18] | Potency [19] |
| --- | --- | --- | --- | --- | --- | --- | --- | --- | --- | --- | --- | --- | --- | --- | --- | --- | --- | --- | --- |
| CO[C@]12C[C@@H](COC(=O)c3cncc(Br)c3)CN(C)[C@@H]1Cc1cn(C)c3cccc2c13 | inactive | inactive | inactive | inactive | inactive | inactive | inactive | inactive | inactive | inactive | inactive |  |  |  |  |  |  |  |  |
| CN(Cc1ccc(C(C)(C)C)cc1)Cc1cccc2ccccc12 | inactive | inactive | inactive | inactive | inactive | inactive | inactive | inactive | inactive | inactive | inactive | inactive | inactive | inactive | inactive | inactive | inactive | inactive | inactive |
| COC(=O)C(c1ccccc1Cl)N1CCc2sccc2C1 (stereo unspecified) |  |  |  |  |  |  |  |  |  |  |  |  |  |  |  | inactive |  |  |  |
| CC(C)(C)CC(C)(C)c1ccc(O)c(-n2nc3ccccc3n2)c1 | inactive | inactive | inactive | inactive |  |  |  |  |  | inactive | inactive | inactive | inactive |  |  | 11.2 µM (active) |  | inactive | inactive |
| CCOC(=O)Nc1ccc2c(c1)N(C(=O)CCN1CCOCC1)c1ccccc1S2 | inactive | inactive | inactive | inactive | inactive | inactive | inactive | inactive | inactive | inactive | inactive | inactive | inactive | inactive | inactive | inactive | inactive | inactive | inactive |
